GPR32 ag – agonists of human resolvin D1 receptor DRV1 (GPR32). actives 2.5% (n = 48,000). AID 1346428. activation, % at 76.9 µM. O75388. CHO-K1 GPR32 beta-arrestin PathHunter luminescence, 90 min; zero percent set by DMSO-only wells;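 active means activation of at least 60% and not above a set upper limit, about 1 call in 100 departs from these limits; inconclusive means activation of 40% to 60%, or above that upper limit; inactive means activation under 40%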
Target sequence (O75388 whole entry, looked up): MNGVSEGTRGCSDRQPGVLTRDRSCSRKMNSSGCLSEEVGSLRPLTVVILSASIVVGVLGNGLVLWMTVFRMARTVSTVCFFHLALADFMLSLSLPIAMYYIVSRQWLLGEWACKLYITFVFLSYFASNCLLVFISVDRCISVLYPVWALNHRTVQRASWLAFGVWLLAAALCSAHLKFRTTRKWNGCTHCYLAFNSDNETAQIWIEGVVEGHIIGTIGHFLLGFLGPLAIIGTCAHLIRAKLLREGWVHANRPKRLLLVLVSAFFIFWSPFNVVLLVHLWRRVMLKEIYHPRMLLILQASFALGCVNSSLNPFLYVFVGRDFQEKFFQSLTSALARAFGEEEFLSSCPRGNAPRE
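PathHunter enzyme-fragment complementation, CHO-K1 GPR32 stable line; 2,500 cells/well, overnight attach; cpd 90 min 37 °C 5% CO2; detection reagent 1 h RT; chemiluminescence. DMSO = EC0.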
HTT promoter inh – inhibitors of huntingtin promoter activity. HEK293 HTT promoter firefly luciferase reporter, 24 h. Potency, µM (titrated, usually from 57.5 µM), most hits filed as inhibitors. actives 0.93% (n = 48,000); further: nearly all actives have a fitted effect of over 50% in size
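HEK293 cells carrying firefly luciferase reporters were seeded at 2,500 per well in Opti-MEM and cultured for 24 h. They were then treated with compounds at up to 57.5 uM final for 24 h at 37 degrees C before Dual-Glo luminescence readout.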
HTT-AS act – activates huntingtin-antisense promoter activity | HEK293 HTT-AS promoter firefly luciferase reporter, 24 h; response scale: percent change from vehicle, -100% = no light | Potency, µM (series often up to 57.5 µM), actives largely listed as activators | actives 0.24% (n = 48,000) | AID 1508624; further: nearly all actives have a fitted effect of over 55% in size
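Luminescence was read after Dual-Glo reagent and a 10 min room-temperature incubation. Values were normalized to vehicle (0% activity) and zero RLU (-100% activity). Reporter HEK293 cells had been exposed to compounds (up to 57.5 uM final) for 24 h.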
NTMT1 inh – NTMT1 methyltransferase inhibition; NTMT1 MTase-Glo SAH luminescence, purified enzyme; Potency, µM (titrated, usually from 114 µM), actives largely listed as inhibitors; actives 2.5% (n = 59,000); further: nearly all actives have a fitted effect of over 65% in size
Target sequence (Q9BV86 whole entry, looked up): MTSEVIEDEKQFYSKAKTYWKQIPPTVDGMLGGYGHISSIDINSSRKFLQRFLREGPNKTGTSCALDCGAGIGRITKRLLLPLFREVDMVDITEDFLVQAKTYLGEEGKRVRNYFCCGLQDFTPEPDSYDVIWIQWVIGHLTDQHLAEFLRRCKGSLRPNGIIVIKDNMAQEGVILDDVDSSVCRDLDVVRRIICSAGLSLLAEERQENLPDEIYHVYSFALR
Each line names hits and unclear results; the compound was inactive in the other large screens; ! = a repeat was not active. This is a sample that favours compounds with a hit; in the whole collection about 4.6% have one here. Unless noted, the call rests on the fitted dose curve; in most records, active means well fitted curve in the direction sought with a large enough effect; inconclusive means small, poorly fitted or top-dose-only effect, or another doubt; inactive means no such curve, though single readings can be large; an effect the other way counts as inactive or inconclusive.

CCc1ccccc1NC(=O)C1CCN(C2=NS(=O)(=O)C(c3ccc(C)c(C)c3)=C2C)CC1	GPR32 ag 89, HTT promoter inh inconclusive
Cc1ccc(C2C=C(c3ccc(Cl)cc3)Nc3nc(NC(=O)c4ccco4)nn32)cc1 (stereo not given)	GPR32 ag 107.6, HTT promoter inh inconclusive
Cc1cccc(-c2nc(CN3CCCC(C(=O)NCCc4ccc(Cl)cc4)C3)c(C)o2)c1 (stereo not given)	HTT promoter inh 32µM
CCc1ccc(NC(=O)Cn2nc3c4ccccc4n(Cc4ccccc4)cc-3c2=O)cc1	GPR32 ag 84.1
Cc1ccc(OCCn2c(CCNC(=O)c3ccc(C)cc3)nc3ccccc32)cc1	none (no result: GPR32 ag, HTT promoter inh, HTT-AS act)
CC1=C(C(=O)Nc2ccc(Cl)cc2)C(c2ccc(C(F)(F)F)cc2)n2nnnc2N1 (stereo not given)	GPR32 ag 65.0
COc1ccc(Cl)cc1C1CC(=O)Nc2cc3c(cc21)OCCO3 (stereo not given)	HTT promoter inh inconclusive
CCOC(=O)Nc1cc(-c2ccc(C)c(NS(C)(=O)=O)c2)nn2c(C)nnc12	none (no result: GPR32 ag, HTT promoter inh, HTT-AS act)
Cc1c(P(=S)(c2ccccc2)c2ccccc2)c2ccccc2n1Cc1ccccc1	none (no result: GPR32 ag, HTT promoter inh, HTT-AS act)
CC(=O)Nc1sc2c(c1-c1ccc3c(c1)OCCO3)CCNC2	none (no result: GPR32 ag, HTT promoter inh, HTT-AS act)
COc1ccccc1NC(=O)CSc1ncc(CO)n1Cc1ccc(F)cc1	GPR32 ag 65, NTMT1 inh inconclusive
CC(=O)Nc1sc2c(c1-c1ccc(N(C)C)cc1)CCNC2	NTMT1 inh 14µM (no result: GPR32 ag, HTT promoter inh, HTT-AS act)
CCOc1ccc(Cn2nnc(C(=O)Nc3cccc(SC)c3)c2N)cc1	none
CCCCOc1ccc(NC(=O)Cn2nnnc2-c2ccccc2F)cc1	none
COc1ccc(NC(=O)CCc2c(C)nc3cc(-c4cccc(F)c4)nn3c2C)cc1Cl	HTT promoter inh 2.2µM
CCOc1ccc(CNC(=O)C2CCN(c3nnc(-n4c(C)ccc4C)s3)CC2)cc1	HTT promoter inh 14.1µM
O=C(Cn1nc(-c2ccc(OC(F)(F)F)cc2)ccc1=O)NCCc1ccccc1	none (no result: GPR32 ag, HTT promoter inh, HTT-AS act)
O=C1CC(c2ccc(Cl)cc2)c2cc3c(cc2N1)OCCO3 (stereo not given)	GPR32 ag 80, HTT promoter inh inconclusive
COC(=O)c1ccc(NC(=O)CSc2nc3cc4ccccc4cc3[nH]2)cc1	GPR32 ag 94
CCOc1cccc(C2CC(=O)Nc3cc4c(cc32)OCCO4)c1 (stereo not given)	HTT promoter inh inconclusive
Cc1ccc(NC(=O)c2nnn(Cc3cccc(C(F)(F)F)c3)c2N)c(C)c1	GPR32 ag 93.4
COc1ccc(CN2CCc3c(c(=O)n4ncc(C(=O)N5CCN(c6ccc(F)cc6)CC5)c4n3C)C2)cc1	HTT promoter inh 13µM, NTMT1 inh inconclusive
COc1cc(N2CCOCC2)ccc1Nc1ncc(Cl)c(Nc2ccccc2NS(C)(=O)=O)n1	none (no result: GPR32 ag, HTT promoter inh, HTT-AS act)
Cc1ccc(C)c(Nc2nn3c(=O)c4ccc(C(=O)NCCc5ccccc5)cc4nc3s2)c1	GPR32 ag 74
CCN(CC)S(=O)(=O)c1nnc(NC(=O)c2ccc(C(C)C)cc2)s1	GPR32 ag 75, HTT promoter inh inconclusive
COc1ccc(NS(=O)(=O)c2ccc3c(c2)NC(=O)CCS3)c(OC)c1	NTMT1 inh inconclusive
CC(=O)Nc1sc2c(c1-c1nc3ccccc3s1)CCN(C(=O)OC(C)(C)C)C2	none (no result: GPR32 ag, HTT promoter inh, HTT-AS act)
Cc1ccc(Cn2c(CO)cnc2SCC(=O)Nc2cccc(F)c2)cc1	none
COc1ccc(S(=O)(=O)N2CCc3cccc(-c4ccncc4)c32)cc1	none (no result: GPR32 ag, HTT promoter inh, HTT-AS act)
CC(=O)N1c2c(cc(Br)cc2S(=O)(=O)Nc2ccc(OC(F)(F)F)cc2)CC1C (stereo not given)	HTT promoter inh 25.1µM
Cc1c(-c2cccc(NC(=O)Nc3ccccc3)c2)nc2ncccn12	GPR32 ag 96
O=C(OCC#CCSc1nnc(-c2ccc3ccccc3c2)o1)c1ccccc1	none (no result: GPR32 ag, HTT promoter inh, HTT-AS act)
COc1ccc(Cl)cc1NC(=O)Cn1nc(C(F)(F)F)c2c1CCCC2	HTT promoter inh inconclusive
CCOC(=O)c1cccc(NC(=O)c2ccc3c(c2)nnn3CC)c1	GPR32 ag 61, NTMT1 inh inconclusive
Cc1ccccc1NC(=O)c1c(NC(=O)c2ccncc2)sc2c1CCC(C(C)(C)C)C2 (stereo not given)	GPR32 ag 72
CCN1CCN(c2nc3c(S(=O)(=O)c4ccc(C)cc4)nnn3c3ccsc23)CC1	NTMT1 inh 79µM
C=C(C)C(=O)OC1CC2(C)OC(=CC2=O)C(=C)CC2OC(=O)C(COC)C12 (stereo not given)	none (no result: GPR32 ag, HTT promoter inh, HTT-AS act)
COc1ccc(NC(=O)CCSc2nc(-c3ccc(OC)cc3)cc(C(F)(F)F)n2)cc1	none
CC(=O)c1ccc(N2CCN(C(=O)CCCn3c(=O)[nH]c4ccsc4c3=O)CC2)cc1	none
O=C(Cn1nnnc1-c1ccccc1F)Nc1ccc(OC(F)(F)F)cc1	GPR32 ag 75
COc1cc(O)c(C(CC(=O)N2CCCC(C)C2)c2ccc(C)cc2)c(OC)c1 (stereo not given)	none (no result: GPR32 ag, HTT promoter inh, HTT-AS act)
S=c1nc[nH]c2nc[nH]c12	HTT promoter inh inconclusive, NTMT1 inh 25µM!
Cc1c(NC(=O)c2ccc(OC(C)C)cc2)cccc1-c1nc2ncccc2o1	GPR32 ag 88.9
CCOC(=O)c1cccc(NC(=O)CSc2cc(=O)n(C)c3ccccc23)c1	none
CC1=C(c2ccc(C)c(C)c2)S(=O)(=O)N=C1N1CCC(C(=O)Nc2ccc(Cl)cc2)CC1	none
O=C(NCCn1cc(SCc2ccccc2F)c2ccccc21)c1cccs1	GPR32 ag 67, HTT promoter inh inconclusive
N=c1n(CCN2CCCCC2)c2ccccc2n1CC(O)COc1ccccc1 (stereo not given)	GPR32 ag 65, HTT promoter inh inconclusive
COc1cccc(NC(=O)C(=O)NCC(c2ccc3c(c2)OCO3)N2CCOCC2)c1 (stereo not given)	HTT-AS act 4.47µM
CN(C)CCCN1c2ccccc2CCc2ccc(Cl)cc21	HTT promoter inh inconclusive, NTMT1 inh inconclusive
O=C(O)Cc1cn(C2OCC(O)C(O)C2O[C@@H]2O[C@H](CO)[C@@H](O)[C@H](O)[C@H]2O)c2ccccc12 (stereo not given in full)	none (no result: GPR32 ag, HTT promoter inh, HTT-AS act)
CCOC(=O)c1cccc(NC(=O)CCc2c(C)nc3cc(-c4ccc(Cl)cc4)nn3c2C)c1	HTT promoter inh inconclusive
COc1cccc(C(=O)NCC(c2ccc3c(c2)OCO3)N2CCOCC2)c1 (stereo not given)	none
